Screening data (PubChem)
12-LOX inh = ALOX12 (human) lipoxygenase inhibition; P18054; purified 12hLO, xylenol orange hydroperoxide absorbance; Potency, µM (series often up to 108 µM), usual class: inhibitors; actives 1.1% (n = 580,000)
Target sequence (P18054 whole entry, looked up): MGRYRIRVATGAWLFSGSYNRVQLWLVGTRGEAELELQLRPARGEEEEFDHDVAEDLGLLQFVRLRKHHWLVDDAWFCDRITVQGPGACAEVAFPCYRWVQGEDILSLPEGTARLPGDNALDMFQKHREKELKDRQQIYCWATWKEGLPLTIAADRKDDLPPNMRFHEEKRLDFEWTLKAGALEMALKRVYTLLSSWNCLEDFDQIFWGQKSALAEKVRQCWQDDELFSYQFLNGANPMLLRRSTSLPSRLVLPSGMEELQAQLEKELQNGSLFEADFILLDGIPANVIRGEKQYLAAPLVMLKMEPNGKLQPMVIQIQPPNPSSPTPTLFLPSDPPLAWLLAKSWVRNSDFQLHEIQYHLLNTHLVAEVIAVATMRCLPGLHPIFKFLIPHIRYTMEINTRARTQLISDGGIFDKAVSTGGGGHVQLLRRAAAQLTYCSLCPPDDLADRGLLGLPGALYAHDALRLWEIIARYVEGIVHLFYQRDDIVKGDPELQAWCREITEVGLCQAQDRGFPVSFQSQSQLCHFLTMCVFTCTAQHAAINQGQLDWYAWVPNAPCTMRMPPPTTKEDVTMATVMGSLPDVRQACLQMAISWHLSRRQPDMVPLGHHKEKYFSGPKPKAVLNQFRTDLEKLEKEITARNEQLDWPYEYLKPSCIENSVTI
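Purified human 12hLO (150 nM final) in 25 mM Hepes, 0.01% Triton X-100, pH 7.0 was preincubated 15 min at room temperature with compound. Then 40 uM arachidonic acid was added, 30 min. Hydroperoxide was read by Fe-XO absorbance ratio 573/405 nm.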
DT40 TDP1 no CPT = qHTS for Inhibitors of human tyrosyl-DNA phosphodiesterase 1 (TDP1): qHTS in cells in absence of CPT; DT40 Tdp1-/- hTDP1 cells, no CPT, ATP luminescence, 48 h; Potency, µM (series often up to 46.2 µM), most hits filed as inhibitors; actives 15% (n = 420,000); AID 686978, 2013; further: nearly all actives have a fitted effect of over 55% in size
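Growth kinetics read by CellTiter-Glo luminescence after ≥48 hr at 37 °C. Cells: DT40 Tdp1-/- stably carrying human TDP1, 400 per well, compound exposure in the absence of CPT (DMSO vehicle).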
TDP1 cell CPT = growth inhibition of DT40 Tdp1-/-;hTDP1 cells with camptothecin (screen for TDP1 inhibitors); chicken DT40 Tdp1-/-;hTDP1 cells + 20 nM CPT, ATP luminescence, 48 h; AID 686979; actives 12% (n = 420,000); Potency, µM (titrated, usually from 46.2 µM), hits mostly inhibitors; further: nearly all actives have a fitted effect of over 55% in size
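Cell growth measured by CellTiter-Glo luminescence after a minimum 48 h, 37 C compound exposure with 20 nM CPT in Tdp1-knockout DT40 cells stably expressing hTDP1, seeded 400/well; qHTS titration format.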
HT1080NT lethal = kills 2HG-producing HT-1080-NT fibrosarcoma cells. HT-1080-NT fibrosarcoma viability, CellTiter-Glo ATP luminescence, 48 h. Potency, µM (top dose mostly 46.1 µM), hits mostly cytotoxic. actives 1.6% (n = 360,000);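 further: NT is the 2HG producing partner of a matched IDH1 knockdown line; nearly all actives have a fitted effect of over 55% in size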
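Viability by CellTiter-Glo luminescence after 48 h compound exposure at 37C of HT-1080-NT cells (750/well, RPMI, 5% FBS). % activity scaled between DMSO wells and medium-only wells, then curve-fitted and categorized by curve class.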
HT1080 IDH1KD tx = kills HT-1080 cells with IDH1 knockdown | AID 686971 | Potency, µM (highest dose often 46.1 µM), most hits filed as cytotoxic | actives 2% (n = 360,000) | HT-1080 IDH1 knockdown viability, ATP luminescence, 48 h
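After a 2 h attachment period, IDH1KD HT-1080 cells took pin-transferred compound for 48 h at 37 °C; ATP-based luminescence after 10 min room-temperature reagent incubation reported viability.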
IL1B secr inh = blocks inflammasome-driven IL-1 beta release; activity change, % at 57.5 µM; THP-1 LPS/ATP IL-1B secretion, AlphaLISA, 16 h; stronger effect = lower value; actives 4.7% (n = 360,000); in the data active means activity change below about -50%; inconclusive means mostly about -30% to -49%
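THP-1 cells pretreated 1 hr with compounds (up to 57.5 uM final), then stimulated with LPS (250 ng/mL final) plus ATP (1.25 mM final); secreted IL-1B measured by AlphaLISA after 16 hr, decreased signal indicating inhibition.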
Each line names hits and unclear results; the compound was inactive in the other large screens. This excerpt belongs to a sample that is enriched for hits. Unless noted, the call rests on the fitted dose curve; in most records, active means well fitted curve in the direction sought with a large enough effect; inconclusive means small, poorly fitted or top-dose-only effect, or another doubt; inactive means no such curve, though single readings can be large; an effect the other way counts as inactive or inconclusive.

CCC(C)C(=O)OCc1cc(=O)oc2cc(O)ccc12 (stereo not drawn)	none (no result: DT40 TDP1 no CPT, TDP1 cell CPT, HT1080NT lethal, HT1080 IDH1KD tx, IL1B secr inh)
CCCCOc1ccccc1C1C(C(=O)OC)=C(C)N(C)C(C)=C1C(=O)OC	DT40 TDP1 no CPT 23.1µM, TDP1 cell CPT inconclusive
CC(/C=C/c1ccccc1F)=N\NC(=O)c1ccccc1	DT40 TDP1 no CPT inconclusive, TDP1 cell CPT inconclusive, HT1080 IDH1KD tx inconclusive, IL1B secr inh inconclusive
Cc1ccc(N2CCN(C(CCc3ccccc3)C(=O)Nc3c(C)cccc3C)CC2)cc1 (stereo not drawn)	DT40 TDP1 no CPT 15µM, TDP1 cell CPT inconclusive
CC(C)(C)c1nc2ccc(Cl)cn2c1CC1CCCCC1	DT40 TDP1 no CPT inconclusive, TDP1 cell CPT inconclusive
COC1CN(c2cccc(F)c2)C12CCN(S(=O)(=O)Cc1ccccc1F)CC2 (stereo not drawn)	none (no result: DT40 TDP1 no CPT, TDP1 cell CPT, HT1080NT lethal, HT1080 IDH1KD tx, IL1B secr inh)
COc1ccc2[nH]cc(CCNc3nc(-c4ccccc4CN(C)C)nc4ccccc34)c2c1	12-LOX inh inconclusive, DT40 TDP1 no CPT 21µM, TDP1 cell CPT 21µM (no result: HT1080NT lethal, HT1080 IDH1KD tx, IL1B secr inh)
COc1ccc(CC(=O)NCC2CCCN(Cc3cc(OC)cc(OC)c3)C2)cc1 (stereo not drawn)	IL1B secr inh -50
CNC(=O)c1cc(Oc2ccc(NC(=O)Nc3ccc(Cl)c(C(F)(F)F)c3)cc2)ccn1	DT40 TDP1 no CPT 23.1µM, TDP1 cell CPT 20.6µM, HT1080NT lethal inconclusive, HT1080 IDH1KD tx inconclusive, IL1B secr inh -102.2
COc1ccccc1NC(=O)N1CCc2cc(OC)c(OC)cc2C1CNC(=O)C(C)C (stereo not drawn)	none (no result: DT40 TDP1 no CPT, TDP1 cell CPT, HT1080NT lethal, HT1080 IDH1KD tx, IL1B secr inh)
COCCCNC(=O)N1CCN(C(=O)N2CC3CC(C2)[C@H]2CCCC(=O)N2C3)CC1 (stereo partly drawn)	none (no result: DT40 TDP1 no CPT, TDP1 cell CPT, HT1080NT lethal, HT1080 IDH1KD tx, IL1B secr inh)
CC(C#N)CN(C)C(=O)/C=C/c1ccsc1 (stereo not drawn)	none (no result: DT40 TDP1 no CPT, TDP1 cell CPT, HT1080NT lethal, HT1080 IDH1KD tx, IL1B secr inh)
O=C(NCc1ccccn1)C1CCCN(S(=O)(=O)c2cc(Cl)ccc2Cl)C1 (stereo not drawn)	DT40 TDP1 no CPT 8.2µM, TDP1 cell CPT 9.2µM, HT1080NT lethal 5.8µM, HT1080 IDH1KD tx 5.8µM, IL1B secr inh -104 (no result: 12-LOX inh)
COc1ccc(C(=O)N2CCCC(O)(CN3CCCC3)C2)cc1Cl (stereo not drawn)	none (no result: DT40 TDP1 no CPT, TDP1 cell CPT, HT1080NT lethal, HT1080 IDH1KD tx, IL1B secr inh)
CCCCOc1ccc(CNC(=O)c2ccc(NC(=O)N3CCCCc4ccccc43)cc2)cc1	DT40 TDP1 no CPT 26µM, TDP1 cell CPT 18µM (no result: HT1080NT lethal, HT1080 IDH1KD tx, IL1B secr inh)
CO/C([O-])=N/c1c[n+](-c2ccc(Cl)cc2)no1	12-LOX inh 25.1µM, TDP1 cell CPT inconclusive
CCCNC(=O)NC(=O)COC(=O)c1cccc(NS(=O)(=O)c2ccc(F)c(F)c2)c1	12-LOX inh inconclusive, TDP1 cell CPT inconclusive
Fc1ccccc1CNc1nc(NCC2CC2)nc2ccsc12	12-LOX inh inconclusive, DT40 TDP1 no CPT 16µM, TDP1 cell CPT 15µM, HT1080NT lethal 23µM, HT1080 IDH1KD tx 21µM, IL1B secr inh -76
COCCO[C@H]1C(=O)N(C2CCN(Cc3cccc(OC)n3)CC2)[C@H]1c1ccncc1	none (no result: DT40 TDP1 no CPT, TDP1 cell CPT, HT1080NT lethal, HT1080 IDH1KD tx, IL1B secr inh)
OCc1cc(CC2(NCc3ccccc3)COC2)no1	none (no result: DT40 TDP1 no CPT, TDP1 cell CPT, HT1080NT lethal, HT1080 IDH1KD tx, IL1B secr inh)
COCCCNC(=O)c1ccc(NC(=O)N2CCCCc3ccccc32)cc1	none (no result: HT1080NT lethal, HT1080 IDH1KD tx, IL1B secr inh)
Cc1ccc(NC(=O)CN2C(=O)N/C(=C/c3cc(C)n(-c4cccc(C(=O)O)c4)c3C)C2=O)cc1	12-LOX inh 17.8µM
CN1CCN(c2ncc3nc(-c4ccccc4)c(=O)n(CCC#N)c3n2)CC1	DT40 TDP1 no CPT 16.4µM, TDP1 cell CPT inconclusive (no result: HT1080NT lethal, HT1080 IDH1KD tx, IL1B secr inh)
COc1cc(OC)c(CN2CCc3c([nH]c4ccccc34)C2)cc1Br	12-LOX inh inconclusive, DT40 TDP1 no CPT inconclusive, TDP1 cell CPT inconclusive, HT1080NT lethal 16.4µM, HT1080 IDH1KD tx inconclusive
O=S(=O)(c1cccc(S(=O)(=O)N2CCCC2)c1)c1cccc(S(=O)(=O)N2CCCC2)c1	DT40 TDP1 no CPT inconclusive, TDP1 cell CPT 13µM
Cc1ccc(CCNC(=O)c2ccc3c(c2)N(C)C2CCCCN2C3=O)cc1 (stereo not drawn)	none (no result: DT40 TDP1 no CPT, TDP1 cell CPT, HT1080NT lethal, HT1080 IDH1KD tx, IL1B secr inh)
CCn1ccc(C(=O)N2C[C@@H](COC)[C@H](c3nc(C4CC4)no3)C2)n1	none (no result: DT40 TDP1 no CPT, TDP1 cell CPT, HT1080NT lethal, HT1080 IDH1KD tx, IL1B secr inh)
Cc1ccc(-n2ncc3c(Nc4cccc(C)c4)ncnc32)cc1	none (no result: DT40 TDP1 no CPT, TDP1 cell CPT, HT1080NT lethal, HT1080 IDH1KD tx, IL1B secr inh)
CCOc1cc(C#N)c(NC(=O)c2ccc(F)cc2)cc1OCC	none (no result: DT40 TDP1 no CPT, TDP1 cell CPT, HT1080NT lethal, HT1080 IDH1KD tx, IL1B secr inh)
N#C/C(=C/c1cccc(C#N)c1)c1nc2ccccc2[nH]1	none (no result: DT40 TDP1 no CPT, TDP1 cell CPT, HT1080NT lethal, HT1080 IDH1KD tx, IL1B secr inh)
CC(=O)c1c(C)[nH]c(C(=O)Nc2cccnc2)c1C	none
Clc1ccc2oc(C3CCN(Cc4nc(C5CC5)no4)CC3)nc2c1	none (no result: DT40 TDP1 no CPT, TDP1 cell CPT, HT1080NT lethal, HT1080 IDH1KD tx, IL1B secr inh)
Cc1cccc(-c2noc(-c3cn(CC(=O)NCc4cccs4)c4nc(C)ccc4c3=O)n2)c1	none (no result: DT40 TDP1 no CPT, TDP1 cell CPT, HT1080NT lethal, HT1080 IDH1KD tx, IL1B secr inh)
CCN1CCN(Cc2c(O)ccc3oc(C)c(C(=O)Nc4cccc(Cl)c4C)c23)CC1	12-LOX inh inconclusive, DT40 TDP1 no CPT 21µM, TDP1 cell CPT 8.2µM (no result: HT1080NT lethal, HT1080 IDH1KD tx, IL1B secr inh)
Clc1ccc(NCn2cncn2)nc1	TDP1 cell CPT 23µM
